Measured values reported in PubChem BioAssay AID1159580 (chemical genetic matrix, 2015).
Values joined by “and” are separate entries in the source; they are usually repeats but may differ in a detail not shown here. Equal entries are not always repeated. The campaign covered roughly 5,500 compounds. About 2,000 (36%) were called active. Inconclusive results (about 18%) are left out. No stated cut-off is given here; in the data, active means normalized growth mostly below about 0.91 (no sharp cut-off); inconclusive means no clear call, values can overlap the other calls; inactive means mostly above about 0.92. Some of the results follow.

Test: chemical genetic growth profiling, strain panel (AID 1159580);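 further: tested at 20 µM; growth read once vehicle control cultures reached saturation at 30 °C; 1 = growth at the plate median or of vehicle wells; lower values mean less growth of the strain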
Conditions: S. cerevisiae deletion strains, growth OD

Measured: normalized growth

CC(=O)O[C@]1(C)CC[C@@]23CC1C(C)(C)[C@@H]2CC[C@H]3C
active: locus YOR184W, strain ser1, hits give low values 0.846
inactive: locus YAL013W, strain DEP1, hits give low values 1 | locus YAL021C, strain ccr4, hits give low values 0.985 | locus YAL026C, strain drs2, hits give low values 0.979 | locus YAL030W, strain snc1, hits give low values 0.98 | locus YBL061C, strain skt5, hits give low values 0.967 | locus YBR009C, strain hhf1, hits give low values 0.968 | locus YBR021W, strain FUR4, hits give low values 0.954 | locus YBR023C, strain chs3, hits give low values 0.961 | locus YBR171W, strain sec66, hits give low values 0.969 | locus YBR229C, strain ROT2, hits give low values 1 | locus YBR231C, strain swc5, hits give low values 0.998 | locus YBR279W, strain paf1, hits give low values 0.979 | locus YCL011C, strain gbp2, hits give low values 0.975 | locus YCL016C, strain dcc1, hits give low values 0.976 | locus YCL029C, strain bik1, hits give low values 1.03 | locus YCL061C, strain MRC1, hits give low values 0.985 | locus YCL069W, strain vba3, hits give low values 0.976 | locus YCR088W, strain abp1, hits give low values 0.978 | locus YDL005C, strain med2, hits give low values 0.967 | locus YDL035C, strain GPR1, hits give low values 0.964 | locus YDL040C, strain nat1, hits give low values 0.972 | locus YDL074C, strain BRE1, hits give low values 0.958 | locus YDL101C, strain DUN1, hits give low values 0.981 | locus YDL185W, strain tfp1, hits give low values 1.02 | locus YDL192W, strain arf1, hits give low values 0.971 | locus YDR001C, strain nth1, hits give low values 0.977 | locus YDR069C, strain doa4, hits give low values 0.974 | locus YDR101C, strain arx1, hits give low values 1.02 | locus YDR137W, strain rgp1, hits give low values 0.944 | locus YDR159W, strain sac3, hits give low values 0.986 | locus YDR162C, strain NBP2, hits give low values 0.905 | locus YDR195W, strain ref2 0.995 | locus YDR297W, strain sur2, hits give low values 0.96 | locus YDR318W, strain mcm21, hits give low values 0.972 | locus YDR334W, strain swr1, hits give low values 0.974 | locus YDR335W, strain msn5, hits give low values 0.975 | locus YDR388W, hits give low values 1.01 | locus YDR392W, strain spt3, hits give low values 0.964 | locus YDR502C, strain sam2, hits give low values 0.979 | locus YEL003W, strain gim4, hits give low values 0.977 | locus YEL037C, strain rad23, hits give low values 0.975 | locus YEL061C, strain CIN8 (second series), hits give low values 0.981 | locus YEL061C, strain CIN8, hits give low values 0.996 | locus YER015W, strain faa2, hits give low values 0.974 | locus YER016W, strain bim1, hits give low values 0.966 | locus YER110C, hits give low values 1.02 | locus YER111C, strain swi4, hits give low values 0.967 | locus YER155C, strain BEM2 (second series), hits give low values 0.974 | locus YER155C, strain BEM2, hits give low values 0.95 | locus YER167W, strain BCK2, hits give low values 0.982 | locus YFR010W, strain ubp6, hits give low values 0.994 | locus YGL078C, strain dbp3, hits give low values 1.01 | locus YGL086W, strain mad1, hits give low values 1.02 | locus YGL167C, strain pmr1, hits give low values 0.977 | locus YGL173C, strain kem1, hits give low values 0.975 | locus YGL227W, strain vid30, hits give low values 0.969 | locus YGL240W, strain doc1, hits give low values 1.01 | locus YGL248W, strain PDE1, hits give low values 0.934 | locus YGL253W, strain hxk2, hits give low values 0.981 | locus YGR078C, strain PAC10, hits give low values 0.946 | locus YGR135W, strain pre9, hits give low values 0.985 | locus YGR252W, strain gcn5, hits give low values 0.867 | locus YHR013C, strain ard1, hits give low values 0.959 | locus YHR027C, strain rpn1, hits give low values 0.986 | locus YHR030C, strain SLT2, hits give low values 0.964 and 0.917 | locus YHR079C, strain IRE1 (second series), hits give low values 1.01 | locus YHR079C, strain IRE1, hits give low values 0.951 | locus YHR094C, strain hxt1, hits give low values 1.01 | locus YHR129C, strain ARP1, hits give low values 0.978 | locus YHR142W, strain chs7, hits give low values 0.967 | locus YHR200W, strain rpn10, hits give low values 1 | locus YIL066C, strain RNR3, hits give low values 0.973 | locus YIL073C, strain SPO22, hits give low values 0.923 | locus YIL125W, strain kgd1, hits give low values 1.01 | locus YIR030C, strain dcg1, hits give low values 0.997 | locus YJL092W, strain hpr5, hits give low values 0.983 | locus YJL095W, strain BCK1 (second series), hits give low values 0.981 | locus YJL095W, strain BCK1, hits give low values 0.84 and 0.968 | locus YJL115W, strain asf1, hits give low values 0.975 | locus YJL129C, strain trk1, hits give low values 0.981 | locus YJL134W, strain LCB3, hits give low values 1.01 | locus YJL154C, strain vps35, hits give low values 0.962 | locus YJL164C, strain tpk1, hits give low values 0.978 | locus YJL166W, strain qcr8, hits give low values 0.978 | locus YJL168C, strain set2, hits give low values 1.01 | locus YJL187C, strain SWE1 (second series), hits give low values 0.97 | locus YJR043C, strain POL32, hits give low values 0.995 | locus YJR066W, strain TOR1, hits give low values 0.958 | locus YJR075W, strain HOC1, hits give low values 0.956 | locus YKL009W, strain mrt4, hits give low values 1.08 | locus YKL068W, hits give low values 0.998 | locus YKL085W, strain MDH1 (second series), hits give low values 1 | locus YKL085W, strain MDH1, hits give low values 1 | locus YKL160W, strain elf1, hits give low values 0.968 | locus YKL190W, strain CNB1, hits give low values 1 | locus YKR001C, strain vps1, hits give low values 0.98 | locus YKR026C, strain gcn3, hits give low values 0.974 | locus YKR091W, strain srl3, hits give low values 0.974 | locus YLL001W, strain dnm1, hits give low values 0.978 | locus YLL026W, hits give low values 0.971 | locus YLL041C, strain sdh2, hits give low values 0.973 | locus YLR027C, strain aat2, hits give low values 0.964 | locus YLR039C, strain RIC1, hits give low values 0.853 | locus YLR058C, strain SHM2, hits give low values 0.974 | locus YLR102C, strain apc9, hits give low values 1.01 | locus YLR113W, strain HOG1, hits give low values 0.911 | locus YLR221C, strain rsa3, hits give low values 0.977 | locus YLR258W, strain gsy2, hits give low values 0.957 | locus YLR262C, strain YPT6 (second series), hits give low values 0.987 | locus YLR262C, strain YPT6, hits give low values 0.848 | locus YLR268W, strain sec22, hits give low values 1.03 | locus YLR320W, strain mms22, hits give low values 0.981 | locus YLR330W, strain CHS5, hits give low values 1 | locus YLR342W, strain FKS1 (second series), hits give low values 1 | locus YLR342W, strain FKS1, hits give low values 0.995 | locus YLR357W, strain rsc2, hits give low values 0.989 | locus YLR370C, strain arc18, hits give low values 0.976 | locus YLR371W, strain rom2, hits give low values 1.01 | locus YLR384C, strain iki3, hits give low values 0.977 | locus YLR418C, strain cdc73, hits give low values 0.864 | locus YML016C, strain PPZ1, hits give low values 1 | locus YML032C, strain rad52, hits give low values 0.965 | locus YML120C, strain ndi1, hits give low values 0.976 | locus YML124C, strain tub3, hits give low values 0.999 | locus YMR058W, strain fet3, hits give low values 0.968 | locus YMR078C, strain ctf18, hits give low values 1.01 | locus YMR125W, strain sto1, hits give low values 0.966 | locus YMR129W, hits give low values 0.973 | locus YMR205C, strain PFK2, hits give low values 0.933 | locus YMR223W, strain ubp8, hits give low values 0.959 | locus YMR231W, strain pep5, hits give low values 0.976 | locus YMR263W, strain SAP30, hits give low values 0.983 | locus YMR307W, strain GAS1, hits give low values 0.74 | locus YNL067W, strain RPL9B, hits give low values 0.969 | locus YNL071W, strain lat1, hits give low values 0.982 | locus YNL183C, strain NPR1, hits give low values 0.961 | locus YNL209W, strain ssb2, hits give low values 0.983 | locus YNL233W, strain BNI4, hits give low values 0.933 | locus YNL248C, strain rpa49, hits give low values 0.978 | locus YNL250W, strain rad50, hits give low values 1.01 | locus YNL271C, strain bni1, hits give low values 1.01 | locus YNL298W, strain CLA4, hits give low values 1.03 | locus YNL307C, strain MCK1, hits give low values 1.01 | locus YNL322C, strain KRE1 (second series), hits give low values 0.952 | locus YNR049C, strain mso1, hits give low values 0.995 | locus YNR052C, strain pop2, hits give low values 0.986 | locus YOL012C, strain htz1 0.829 | locus YOL147C, strain pex11, hits give low values 1 | locus YOR001W, strain rrp6, hits give low values 0.996 | locus YOR061W, strain CKA2, hits give low values 1 | locus YOR069W, strain VPS5, hits give low values 1 | locus YOR070C, strain gyp1, hits give low values 0.993 | locus YOR080W, strain dia2, hits give low values 0.967 | locus YOR083W, strain WHI5, hits give low values 0.979 | locus YOR106W, strain vam3, hits give low values 0.979 | locus YOR136W, strain idh2, hits give low values 1.02 | locus YOR144C, strain elg1, hits give low values 1.01 | locus YOR231W, strain MKK1, hits give low values 0.958 | locus YOR265W, strain rbl2, hits give low values 0.999 | locus YOR270C, strain vph1, hits give low values 0.897 | locus YOR290C, strain snf2, hits give low values 0.947 | locus YOR316C, strain cot1, hits give low values 1 | locus YPL051W, strain arl3, hits give low values 0.976 | locus YPL055C, strain LGE1, hits give low values 0.937 | locus YPL078C, strain atp4, hits give low values 0.999 | locus YPL106C, strain sse1, hits give low values 0.969 | locus YPL240C, strain hsp82, hits give low values 0.982 | locus YPL256C, strain CLN2, hits give low values 0.991 | locus YPR119W, strain clb2, hits give low values 1.01 | locus YPR141C, strain kar3, hits give low values 1 | locus YPR163C, strain tif3, hits give low values 1.02 | locus YPR167C, strain met16, hits give low values 0.98 | strain wtn01, hits give low values 1.04
